The test concerns MDA-MB-468 breast. In words: NCI-60 one-dose screen, 48 h (100 = growth as untreated, 0 = no growth, -100 = all killed). The conditions noted are these: 10 µM unless noted.

These results are taken from PubChem BioAssay (NCI).

The panel holds about 83,000 compounds, 20% with a hit somewhere; the sample as a whole holds those more often.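 How to read the values: 0–100, growth inhibition (40 = 60% inhibited); 0, no net growth; -100 to 0, cell death (-40 = 40% of starting cells died; -100 = all dead).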 Values without a mark were called inactive. Active and inactive are the calls of the source. The calls were made as follows: active = growth percent below 10; inactive = the rest.

`O=C1/C(=C/c2ccccc2O)CC/C1=C\c1ccccc1O`: the growth is 34.3%.
As to `COc1ccc(-c2cn3ccnc3c(-c3ccc4ncn(C5CCCCC5)c4c3)n2)cc1`, the growth is 2.59% (active).
As for `CC(=O)OCCCCCNc1ccccc1`, the figure is 125%.
Then `Cc1cn(-c2cc(NC(=O)c3cncc(C#Cc4c(N)ncc5ccc(F)cc45)c3)cc(C(F)(F)F)c2)cn1`, with 50.8%; and `CC(C)(C)Nc1nc2c(OCCc3ccccc3)cccn2c1-c1ccc(O)cc1`, with 26%.
As for `COc1ccc2c(c1)C(=O)/C(=C/c1ccc(O)cc1)O2`, the figure is -28.5% (active).
With `Nc1ncc(-c2ccc3ncnc(Nc4cccc(Cl)c4)c3c2)cn1`, the growth was -26.4% (active).
Then `Cc1ccc(Cn2c(N3CCC(C(=O)NCc4cccs4)CC3)nc3ccccc32)cc1`, with 95.3%.
Then `CC(=O)N[C@H](C(=O)N[C@@H](CCCNC(=N)N)C(=O)N[C@@H](CCCCN)C(=O)N[C@@H](CCCNC(=N)N)C(=O)NC(C(=O)N[C@@H](CC(C)C)C(=O)N[C@@H](CCCNC(=N)N)C(=O)N[C@@]1(C)CCC/C=C\CCC[C@@](C)(C(=O)N[C@@H](CCCNC(=N)N)C(=O)N[C@@H](CCC(=O)O)C(=O)N[C@@H](CC(C)C)C(=O)N[C@H](C(=O)N[C@@H](CCC(=O)O)C(N)=O)C(C)C)NC(=O)[C@H](CCC(N)=O)NC(=O)[C@H](CC(C)C)NC(=O)[C@H](CC(C)C)NC1=O)[C@@H](C)O)C(C)C` (stereo partly specified), with 31.9%; and `O=C(Nc1ccccc1Cl)OCCN1CCOCC1`, with 109%.
Take `COc1ccc(CN2c3ccccc3CCc3ccccc32)cc1F`: the growth is 4.48% (active).
